Reference: ChEMBL document CHEMBL4513216, “Probing the Open Global Health Chemical Diversity Library for Multistage-Active Starting Points for Next-Generation Antimalarials” (ACS Infect Dis, 2020)
Screen size: about 68,000 compounds; about 2,700 (4%) showed an effect of 50% or more. Shown is part of a subset that was picked to be rich in strong results.

tested on: Plasmodium berghei; assay: Screen against P. berghei liver stage (PbLuc), transformed with Luciferase, at 2uM; type: functional, HepG2; conditions: tested at 2 uM

Row | SMILES | INHIBITION
1 | COc1ccc(-c2ccc(C(=O)NS(C)(=O)=O)c(F)c2)c(F)c1 | -27.53%
2 | COc1ncc(C(=O)NCc2ccc(Br)cc2)cn1 | 18.8%
3 | CC(C)c1nccn1C1CCCN(C(=O)CCc2cscn2)C1 (stereo not given) | 21.39%
4 | Cc1nc(C)c(CN2CCOC[C@H](Oc3ccccc3)C2)s1 | 64.92%
5 | Cc1nc(-c2ccc(S(=O)(=O)N3CCC4(CC3)OCCO4)cc2)co1 | 13.93%
6 | O=C(Cc1ccsc1)N1CCC2(CCCN(CC3CCOCC3)C2)C1 (stereo not given) | 32.04%
7 | CNc1cccc(C2CCN(C(C)=O)CC2)n1 | 28.4%
8 | CC(C)N(C)S(=O)(=O)N1CCCC1CC(=O)c1cccs1 (stereo not given) | 2.71%
9 | COC(=O)[C@H]1C[C@@H](O)CCN1S(=O)(=O)c1ccc(F)cc1F | 16.25%
10 | Cc1nc(C)n(CC2CN(Cc3ccccc3OC(C)C)CCO2)n1 (stereo not given) | -3.06%
11 | O=C(Cc1cccc2ccccc12)N1CCC(Nc2cccnn2)CC1 | -58.05%
12 | COc1cc2c(cc1-c1nc3c(cnn3C(C)C)[nH]1)OCO2 | 60.13%
13 | O[C@H]1CN(CCOc2ccc(F)cc2)CC[C@@]12CCCO2 | 9.05%
14 | O=C(NCCn1cccc1)c1c(O)cc(F)cc1F | -5.53%
15 | CC(C)c1nc(CN2CCc3onc(-c4cccc(F)c4)c3C2)no1 | -18.57%
16 | O=C1NC2(CCN(Cc3cccs3)CC2)CC1c1ccncc1 (stereo not given) | -13.79%
17 | c1cnc(NCc2cncc3c2CCN(Cc2ccsc2)C3)nc1 | 46.11%
18 | CC(C)Cc1cc(NC(=O)c2ccccc2F)n(C)n1 | -68.24%
19 | COc1cc(C#N)ccc1OC12CCCN(CC1)C2 (stereo not given) | 63.83%
20 | Cn1cc(C(=O)Nc2cccc(CCN3CCCC3)c2)ccc1=O | -51.94%
21 | CNS(=O)(=O)c1csc(C(=O)N(C)Cc2sccc2C)c1 | 46.97%
22 | CC[C@H](C)[C@H](NC(=O)Cc1csc(-c2cccc(Cl)c2)n1)C(=O)O | 13.05%
23 | CCC1=N[C@@]2(CC[C@@H]3CN(Cc4ccc(Cl)cc4)C[C@@H]32)C(=O)N1C | 17.51%
24 | CC(=O)NCCc1ccc(S(=O)(=O)N(C)C(C)C(C)(C)C)s1 (stereo not given) | 32.1%
25 | O=S1(=O)COCCN1Cc1ccc(Cl)c(F)c1 | 51.45%
26 | CC(=O)N1[C@H](CN(C)C)C[C@@H]2CN(C(=O)Cc3cccs3)CC[C@@H]21 | 6.24%
27 | N#Cc1ccc(C(=O)N2CC(c3nc(-c4ncccn4)no3)C2)cc1 | 11.43%

Row | SMILES | INHIBITION
28 | CCc1nc(CNC(C)Cn2cccn2)cs1 (stereo not given) | 55.7%
29 | Fc1ccc(N2CCOC3(COCCN(c4ncccn4)C3)C2)cc1 (stereo not given) | 26.31%
30 | Cc1ccc(C(=O)N2CC(C(N)=O)O[C@H](C)C2)c(C)c1 (stereo not given in full) | -3.25%
31 | Cc1[nH]c2c(C)ccc(C)c2c1CC(=O)NCC(O)c1cccnc1 (stereo not given) | 31.65%
32 | CS(=O)(=O)NCc1ccc(NC(=O)CC2=CCCCC2)cc1 | 35.9%
33 | CS(=O)(=O)NCCCN1CCCC1c1ccccc1 (stereo not given) | 42.11%
34 | CN(C)C(=O)c1csc(-c2ccoc2)n1 | 38.83%
35 | COc1ccc([C@@H]2CN(C(=O)CS(C)(=O)=O)C[C@H]2NC(C)=O)cc1 | 1.85%
36 | CN1CCN(Cc2ccc(-c3ccc(-c4ccn[nH]4)cc3)nc2)CC1 | -35.16%
37 | COc1cccc(OCC(=O)N(C)c2cccnc2N(C)C)c1 | -3.66%
38 | Cc1nc(N2CCOCC2)nc2c1CCN(Cc1nccn1C)CC2 | 13.25%
39 | Cn1cccc1C(=O)N1CCC2(CC1)CN(S(C)(=O)=O)c1ccccc12 | 38.64%
40 | COCCn1/c(=N\C(=O)CN(C)S(C)(=O)=O)sc2cc(OC)ccc21 | 11.87%
41 | CCN(C)C[C@@H]1CN(C(=O)c2cc(-c3ccc(F)cc3)n[nH]2)C[C@@H]1CO | 54.49%
42 | CNc1nc2c(s1)C(=O)CN(C(=O)NCc1ccccc1)C2 | 16.51%
43 | Cc1cc(C(=O)N2CCN(S(C)(=O)=O)[C@@H](C)C2)c(F)cc1F | 1.27%
44 | CN(C)C1CCN(C(=O)c2cc(-c3ccn(C)n3)n3ccccc23)CC1 | -40.37%
45 | COCC1c2c(cnn2C)CCN1Cc1ccsc1 (stereo not given) | -61.95%
46 | CCOc1ccccc1CC(=O)N1C[C@@H](C(=O)O)[C@H](c2ccncc2)C1 | -36.68%
47 | CN1CC2(CCN(S(=O)(=O)C3CC3)CC2)c2ccccc21 | 13.26%
48 | CN(CCO)CC1COCCN1C(=O)CCC1CCCC1 (stereo not given) | 69.06%
49 | Cc1nc(C(=O)N2CCN(c3ccc(Cl)c(Cl)c3)CC2)cs1 | 23.19%
50 | CNC(=O)CCc1cc(C)nc(C2CCN(c3ccccc3)CC2)c1 | -107.54%
51 | COc1ccc(CN2CC(O)CN(C(=O)c3ccccc3)CC2=O)cc1 (stereo not given) | -21.31%
52 | CCN(C)Cc1cccc(CNC(=O)CSCc2ccccn2)c1 | 72.94%
53 | CC(=O)N1CCN(CCNc2ncc(Br)cc2C)CC1 | 12.43%
54 | NC(=O)N1CC[C@@H]2O[C@@H](COCC(=O)N3CCCC3)CC[C@@H]21 | 35.98%

Row | SMILES | INHIBITION
55 | COCC(O)CN1CCC(NC(=O)c2cscc2C)CC1 (stereo not given) | 50.93%
56 | Cc1cc(N2CCN(C(=O)c3cnn(C(C)C)c3)CC2)cc(C)n1 | 44.95%
57 | O=C(Nc1ccc(Cl)cc1)c1nn(C2CCS(=O)(=O)C2)c2c1CCCC2 (stereo not given) | 14.16%
58 | CC(NC(=O)Nc1cccnc1N1CCOCC1)c1ccncc1 (stereo not given) | 0.45%
59 | CC(Cn1cncn1)NC(=O)NCC(C)(C)c1ccc(F)cc1 (stereo not given) | 38.1%
60 | CCc1nc(CCNC(=O)NC2CCSCC2)cs1 | 50.32%
61 | Cc1[nH]nc(CCC(=O)N2CCOC(CCc3ccccc3)C2)c1C (stereo not given) | -18.99%
62 | CCC1(c2ccc(NS(=O)(=O)N(C)C)cc2)CCC(=O)NC1=O (stereo not given) | -11.81%
63 | COCCCN1CCCN(C(C)C(=O)Nc2cccc(I)c2)CC1 (stereo not given) | 42.76%
64 | Cc1ccc(-c2noc(C(O)CC(C)C)n2)nn1 (stereo not given) | -12.08%
65 | Cc1nc(CN(C)c2nccc(C(F)(F)F)n2)cs1 | 60.13%
66 | Cc1cc(C(=O)N2CCc3c(ncn3CCc3ccccc3)C2)on1 | 50.59%
67 | Cc1cccc(CNc2nnc(C(C)C)o2)c1 | 3.62%
68 | CCC(CC)NC(=O)Cn1cc(-c2ccccc2)cn1 | -9.17%
69 | Cc1ccc(C(CNCc2nccn2C)N2CCOCC2)s1 (stereo not given) | 69.82%
70 | O=C(C1CN(c2ncc(F)cn2)CC12CCOCC2)N1CC=CC1 (stereo not given) | -78.69%
71 | CCCOc1ccccc1CN[C@@H]1CCC[C@H]1Cc1cc(C)no1 | 3.28%
72 | Cc1ccn2c(=O)cc(CSCC(=O)Nc3nnc(C(C)C)s3)nc2c1 | 4.89%
73 | Fc1ccc(NCc2ncc[nH]2)cc1Br | 56.21%
74 | CCNC(=O)[C@@H]1C[C@H](NC(=O)c2cncnc2C)CN1Cc1ccsc1 | 12.78%
75 | Cc1cnn(CC(=O)NCC2CCN(c3cc(Cl)ccc3C)C2)c1 (stereo not given) | 80.06%
76 | O=C([C@@H]1Cc2[nH]cnc2CN1C(=O)NC1CCCCC1)N1CCCC1 | 17.77%
77 | Cc1noc(-c2ccc(N3CCCC(C(=O)c4nccn4C)C3)nc2)n1 (stereo not given) | 58.53%
78 | CC(C)n1cnc2c1C(C(=O)N1CCCC1)N(S(C)(=O)=O)CC2 (stereo not given) | 29.19%
79 | Cc1ccncc1CN1CCOCC1c1[nH]ncc1C (stereo not given) | 5.01%
80 | Cc1nn(C)c2sc(C(=O)N3CCCC(n4ccnc4C)C3)cc12 (stereo not given) | 51.49%
81 | O=C(NCC(=O)N1CCCCC1)c1sccc1C1CC1 | 54.62%

Row | SMILES | INHIBITION
82 | CCO[C@H]1CO[C@@]2(CCCN(S(=O)(=O)c3cccnc3)C2)C1 | 50.35%
83 | CCc1nc(C2CCCN2Cc2nnc(C3CCC3)o2)no1 (stereo not given) | 16.26%
84 | CN(CCc1ccccn1)CCc1nccs1 | 15.84%
85 | O=C(Cc1ccc2c(c1)CCO2)N1CCN(c2nccs2)CC1 | -11.34%
86 | COc1ccc(OCc2cc(C(=O)N3CC=CC3)n[nH]2)c(Cl)c1 | 27.77%
87 | Cc1nc2c(c(N(C)C)n1)CCN(C(=O)c1sccc1S(N)(=O)=O)C2 | -22.79%
88 | c1cnn(-c2ccc(CCNC3CCN(C4CC4)C3)cc2)c1 (stereo not given) | 27.73%
89 | Cc1ccc(O)c(CNCC(C)c2nc3ccccc3o2)n1 (stereo not given) | 35.36%
90 | O=C(c1ccoc1)N1C[C@H]2CC[C@@]3(N=C(c4ccccc4)NC3=O)[C@H]2C1 | -1.45%
91 | CC(C)(C)OCC1CN(Cc2cccs2)S(=O)(=O)c2cnccc2O1 (stereo not given) | 35.6%
92 | c1cncc(CNCCc2cccs2)c1 | -10.44%
93 | COc1ccc(C2CCCCCN2S(N)(=O)=O)cc1 (stereo not given) | -16.65%
94 | Cc1ccc(N2C(=O)N[C@@H]3CCN(C(=O)C4CCCC4)[C@@H]3C2=O)cc1 | -28.91%
95 | CCCc1n[nH]c(C2CN(C(=O)CCCn3ccnc3C)CCO2)n1 (stereo not given) | -15.07%
96 | CC(C)Oc1ccc(CN)c(C(F)(F)F)c1 | 28.94%
97 | Cc1nnsc1C(=O)NCc1cccnc1N1CCCC(O)C1 (stereo not given) | 41.59%
98 | COCC1CN(CCOc2ccc(Cl)cc2)Cc2c1cnn2C (stereo not given) | -17.24%
99 | O=C(CCNC(=O)c1ccccc1N1CCOCC1)NC1CCCC1 | 58.76%
100 | Cn1cc(CN2CCCC3(CCN(c4cccnc4)C3=O)C2)cn1 (stereo not given) | -7.09%
101 | COc1ccccc1CC(=O)N1CCC(NCc2c[nH]nc2C)CC1 | -14.17%
102 | CC(=O)N1N=C(c2ccco2)OC1C(=O)NCC(C)C (stereo not given) | 5.77%
103 | CC(CS(C)(=O)=O)NCc1cc(Cl)ccc1F (stereo not given) | 50.53%
104 | CNc1cccc(C2CCCN(C(=O)c3ccncc3)C2)n1 (stereo not given) | 52.89%
105 | Cc1ccc(-c2cn[nH]c2C2CCCN(c3ncccn3)C2)cc1 (stereo not given) | -16.71%
